Screens deposited in PubChem BioAssay by Broad Institute.
Mtb BioA inh: inhibitors of Mycobacterium tuberculosis BioA enzyme; AID 602481; 0.096% of 360,000 active; purified M. tuberculosis BioA enzyme, plate reader; inhibition, % at 9.99 µM; in the data active = inhibition above about 40%; inconclusive = no clear call, values can overlap the other calls
PrP UTR inh: suppresses PrP 5' UTR mRNA reporter expression. AID 488862. 0.35% of 340,000 active. inhibition, % (concentration not given with the values). cell-based PrP 5' UTR mRNA reporter, plate reader; in the data active = inhibition above about 52%; note: 0 = median of the neutral control wells
PfHsp40 yeast: restores yeast growth despite PfHsp40 toxicity; 0.68% of 340,000 active; AID 504582; S. cerevisiae expressing PfHsp40, growth rescue, ATP luminescence; growth rescue, % at 12.5 µM; in the data active = growth rescue above about 28%, passing the limit was not always enough; inconclusive = no clear call, values can overlap the other calls;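 note: yeast W303a lacking pdr1 and pdr3 grown in galactose medium; growth measured after three days at 30 °C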
FadD28 binding: inhibitors of Mycobacterium tuberculosis FadD28 bisubstrate binding | AID 588549 | 0.22% of 360,000 active | inhibition, % at 12.5 µM | FadD28 bisubstrate probe binding, fluorescence polarization; in the data active = inhibition above about 8.5%, passing the limit was not always enough; inconclusive = no clear call, values can overlap the other calls
Y pestis TopoI: Y. pestis Topo-I inhibition via cleavage products; Y. pestis Topo-I cleavage product accumulation, plate reader; activity, % at 10 µM; 0.064% of 360,000 active; AID 504884; in the data active = activity above about 50%, passing the limit was not always enough; inconclusive = no clear call, values can overlap the other calls
TcdB GH inh: blocks C. difficile toxin B glycohydrolase activity | P18177 | TcdB glycohydrolase enzymatic assay, plate reader | inhibition, % at 9.99 µM | 0.24% of 350,000 active; in the data active = inhibition above about 10%
PrP 5UTR single: prion 5' UTR mRNA inhibition, cherry-pick retest; inhibition, % at 2.5 µM; AID 504592; shares compounds with PrP UTR inh; 48% of 1,100 active; cell-based prion protein 5' UTR reporter, plate reader; in the data active = inhibition above about 54%; inconclusive = no clear call, values can overlap the other calls
Numbers without * were called inactive; u = inconclusive; x = no result shown. Sampled rows, rich in hits. Any-hit rate of the full collection: about 1.2%.

SMILES	Mtb BioA inh	PrP UTR inh	PfHsp40 yeast	FadD28 binding	Y pestis TopoI	TcdB GH inh	PrP 5UTR single
CN(C)c1ccc(C=c2c3ccccc3n3c2c2ccccc2[n+]3C)cc1	x	24	2	-6	-56	0	x
Brc1ccc(N=Nc2ccc3ccccc3n2)cc1	-2	82*	-3	-2	-11	-1	80*
COc1ccc(-c2nn(C)c3sc(C(=O)NCc4ccco4)cc23)cc1OC	-2	-3	0	-3	4	x	x
O=C(Nc1ccc(N2CCOCC2)cc1)c1cnsn1	5	68*	0	0	-6	x	77*
C[C@@H]1CCCCO[C@@H](CN(C)C(=O)Nc2cccc3ccccc23)[C@H](C)CN([C@H](C)CO)C(=O)c2cc(NC(=O)c3ccncc3)ccc2O1	-1	x	x	x	x	0	x
COC(=O)C1C(=O)C=C(Nc2ccc(F)cc2F)CC1c1ccc(OC)cc1 (stereo not given)	19	-31	1	-1	3	1	x
COc1cccc(N2CCN(C(=O)c3cc(-c4ccc(F)cc4)[nH]c3C)CC2)c1	0	-30	0	-1	1	1	x
O=C(NCc1cccs1)C(Cc1ccccc1)NS(=O)(=O)c1cccs1 (stereo not given)	0	-69	0	1	16	x	x
N#C/C(=C(/O)CCl)c1nnc2n1CCCCC2	-2	-10	-1	0	6	2	x
CCC(=O)Nc1cc2nn(-c3ccc(C)cc3)nc2cc1C	-2	68*	0	-1	-6	1	62*
C[C@H]1CN([C@@H](C)CO)C(=O)c2cc(C3=CCCC3)cnc2O[C@H]1CN(C)C(=O)c1ccccc1	-2	x	x	x	x	1	x
COC(=O)C(O)(c1ccc(N(C)C)cc1)C(F)(F)F (stereo not given)	1	66*	0	0	-5	1	11
O=C1N(c2ccccc2)C[C@@H]2C[C@@H](c3cc4ccccc4o3)N3CCC[C@@]123	x	59*	-1	-2	8	-1	74*
O=C(NC1CCCCC1)c1csnn1	x	84*	1	0	2	1	-1
CC(C)(C)NC(=S)N1CCC(C(=O)c2ccc(Cl)cc2)CC1	7	56*	-1	-2	-5	3	12
CS(=O)(=O)N(CC(=O)NCCSc1ccccn1)c1ccc(F)cc1	x	52*	0	-1	-2	0	4
COc1ccc(-n2ncc3c(N(C)C4CCCCC4)ncnc32)cc1	17	78*	1	-1	29	-1	66*
COC(=O)c1ccc(COc2ccccc2/C=N/Nc2cccc(C(=O)O)c2)cc1	x	77*	0	1	21	-7	-34
COCCCn1c(=NC(=O)c2ccccc2)c(C#N)cc2c(=O)n3cccc(C)c3nc21	-1	66*	-1	-3	8	0	-17
COCCCNC(=O)C1CCN(S(=O)(=O)c2c(C)noc2/C=C\c2ccc(OC)cc2)CC1	0	-19	0	-1	6	x	x
O=C(C1CCOCC1)N1CC(=O)N2[C@H](C1)[C@H](c1ccc(/C=C/c3ccccc3)cc1)[C@@H]2CO	x	x	x	x	x	1	x
O=C(/C=C/c1ccccc1)Nc1cccc(C(=O)O)c1	x	80*	-2	-2	6	-1	82*
CN(C)c1ncnc2c1ccn2C1OC(CO)C(O)C1O (stereo not given)	0	-2	1	0	14	0	x
Nc1ccc2nc(-c3ccc(Cl)cc3)[nH]c2c1	-1	-108	0	-2	-7	9	x
COc1cc2c(c3ccccc13)CCCC2=O	-1	-16	0	0	1	-9	x
SMILES	Mtb BioA inh	PrP UTR inh	PfHsp40 yeast	FadD28 binding	Y pestis TopoI	TcdB GH inh	PrP 5UTR single
O=C(N/N=C(\c1ccccc1)c1ccccn1)c1ccccc1Cl	-1	28	9	-4	2	-1	x
CCn1c(SCC(=O)Nc2ccc(N(C)C)cc2)nnc1-c1cccc(C)c1	-1	64*	0	0	5	x	-6
COCC(=O)Nc1ccc2c(c1)OC[C@@H](C)N(C(=O)c1ccncc1)C[C@@H](C)[C@H](OC)CN(C)C2=O	-1	x	x	x	x	0	x
CCc1cc(C(=O)NNC(=S)NCC2CCCO2)cs1 (stereo not given)	1	x	0	-3	-10	x	x
COC(C(=O)C(O)C(C)O)C1Cc2cc3cc(OC4CC(OC5CC(O)C(O)C(C)O5)C(O)C(C)O4)c(C)c(O)c3c(O)c2C(=O)C1OC1CC(OC2CC(OC3CC(O)C(OC)C(C)O3)C(O)C(C)O2)C(O)C(C)O1 (stereo not given)	x	70*	2	1	26	-13	71*
CCOC(=O)C1=CN(Cc2cccc(I)c2)S(=O)(=O)N(C)C1C (stereo not given)	0	90*	1	-3	29	0	-11
CNc1c2cccc(C)c2nc2c(C(=O)NCCN(C)C)cccc12	x	96*	1	-1	-50	3	96*
COc1ccc(Cl)cc1NC(=O)CCn1cnc2ccccc2c1=O	1	70*	-2	-3	3	x	-10
Cc1noc(C)c1S(=O)(=O)Nc1cccc2c1O[C@@H](CN(C)S(=O)(=O)c1cn(C)cn1)[C@@H](C)CN([C@@H](C)CO)C2=O	0	x	x	x	x	0	x
C[C@@H]1CN([C@H](C)CO)C(=O)c2cc(NC(=O)Nc3cccc4ccccc34)ccc2O[C@H]1CN(C)Cc1ccc(-c2ccccc2)cc1	-2	x	x	x	x	0	x
CC(=O)O[C@H]1C(=O)[C@@]2(C)C([C@H](OC(=O)c3ccccc3)[C@]3(O)C[C@H](OC(=O)[C@H](O)[C@@H](NC(=O)c4ccccc4)c4ccccc4)C(C)=C1C3(C)C)[C@]1(OC(C)=O)CO[C@@H]1C[C@H]2O (stereo not given in full)	1	56*	1	-2	33	1	68*
Cc1ccc(C(=O)Nc2ncc(Cc3ccc(SC(F)F)cc3)s2)cc1	0	62*	-1	-2	-11	2	89*
CCc1cccc2c(C(=O)CN3C(=O)N(C)C4(CCCCC4)C3=O)c[nH]c12	1	-26	2	u	-8	1	x
O=c1[nH]c(=O)n(C2OC(CO)C(O)C(O)C2O)cc1F (stereo not given)	x	x	x	x	x	1	x
CC(=O)c1c(C)[nH]c(C(=O)COC(=O)CCCOc2ccccc2)c1C	x	58*	0	0	-1	1	u
C[C@@H]1CN([C@@H](C)CO)C(=O)c2cccc(NC(=O)c3cnccn3)c2O[C@@H]1CN(C)S(=O)(=O)c1ccc(F)cc1	x	x	x	x	x	0	x
CCS(=O)(=O)N1[C@H](C#N)[C@H](c2ccc(C#Cc3ccccc3F)cc2)[C@@H]1CO	-2	x	x	x	x	0	x
COCCCN1C(=O)[C@@]2(Cc3ccccc31)c1ccccc1C(=O)N(C1CCCCC1)[C@H]2c1ccc(CO)cc1	-4	x	x	x	x	1	x
CN1C(=O)c2cc(NC(=O)c3cc(F)cc(F)c3)ccc2OC[C@H]2O[C@H](CC(=O)O)CC[C@H]21	0	x	x	x	x	1	x
Cc1cc(C)c(S(=O)(=O)N2CCC(C(=O)NCc3ccncc3)CC2)c(C)c1	1	-13	0	-7	18	0	x
